{
  "source": "the OligoGym collection",
  "data": [
    {"molecular_target": "STK32B", "experiment": "pooled miR-30 sensor sort-seq; sequence = guide strand", "settings": "shRNA", "values": [
      {"sequence": "TAGTGTCTCGCTTCTGCACGAT", "sensor-assay potency score (higher = more potent)": -0.331},
      {"sequence": "AACATGTCCGTGTTCATCCAGC", "sensor-assay potency score (higher = more potent)": -0.285},
      {"sequence": "TTTCTTAGTGTCTCGCTTCTGC", "sensor-assay potency score (higher = more potent)": 0.225},
      {"sequence": "TTCTGCTCCTTTCACTACCGTC", "sensor-assay potency score (higher = more potent)": -0.907},
      {"sequence": "TTCTTGAACACCGCGTCCCAGT", "sensor-assay potency score (higher = more potent)": -0.825},
      {"sequence": "TGTAATGTGAACATGTCCGTGT", "sensor-assay potency score (higher = more potent)": 1.03},
      {"sequence": "TTGCATGATCTGCAGCTCCCGG", "sensor-assay potency score (higher = more potent)": -1.07},
      {"sequence": "TTGTCTGGCTTGATGTCTCTGT", "sensor-assay potency score (higher = more potent)": 0.0607},
      {"sequence": "TTCACTACCGTCGCTATGTTGA", "sensor-assay potency score (higher = more potent)": -0.4},
      {"sequence": "TTGGATTCTAGAATCATCTCTT", "sensor-assay potency score (higher = more potent)": 0.951},
      {"sequence": "TAATGTGAACATGTCCGTGTTC", "sensor-assay potency score (higher = more potent)": -0.137}
    ]},
    {"molecular_target": "STMN2", "experiment": "pooled miR-30 sensor sort-seq; sequence = guide strand", "settings": "shRNA", "values": [
      {"sequence": "TTTTCCTCCGCCATCTTGCTGA", "sensor-assay potency score (higher = more potent)": -0.369},
      {"sequence": "TTGGAGAAGCTAAAGTTCGTGG", "sensor-assay potency score (higher = more potent)": -0.769},
      {"sequence": "TTTGCTTCACTTCCATATCATC", "sensor-assay potency score (higher = more potent)": -1.64},
      {"sequence": "TTTCTTCTGGATCTCCTCCAGG", "sensor-assay potency score (higher = more potent)": -0.912},
      {"sequence": "TTCACTTCCATATCATCGTAAG", "sensor-assay potency score (higher = more potent)": -0.831},
      {"sequence": "TTCTTCTTTCCTCTGCAGCCTC", "sensor-assay potency score (higher = more potent)": -0.81},
      {"sequence": "TAATAGCAGCTAGATTAGCCTC", "sensor-assay potency score (higher = more potent)": -0.915},
      {"sequence": "TTGATTTGCTTCACTTCCATAT", "sensor-assay potency score (higher = more potent)": -0.805},
      {"sequence": "TTCCATTTTCAGGATCAGCTTT", "sensor-assay potency score (higher = more potent)": -0.67},
      {"sequence": "ATCATCGTAAGTATAGATGTTG", "sensor-assay potency score (higher = more potent)": -0.449},
      {"sequence": "TAAGTATAGATGTTGATGTTGC", "sensor-assay potency score (higher = more potent)": -0.111},
      {"sequence": "TTCTGAAGGACTTCTCGCTCGT", "sensor-assay potency score (higher = more potent)": 0.283}
    ]},
    {"molecular_target": "STRA6", "experiment": "pooled miR-30 sensor sort-seq; sequence = guide strand", "settings": "shRNA", "values": [
      {"sequence": "TTTCGGTACGTGTAGTAGCCGG", "sensor-assay potency score (higher = more potent)": -0.648},
      {"sequence": "TTCGGTACGTGTAGTAGCCGGG", "sensor-assay potency score (higher = more potent)": -0.203},
      {"sequence": "TGAGATGTAGCACACTTCCAGA", "sensor-assay potency score (higher = more potent)": -1.21},
      {"sequence": "TAGGCACTGAAGCTCATCCAAC", "sensor-assay potency score (higher = more potent)": -1.34},
      {"sequence": "TGTAGCTGAAAGCACCAGCTTC", "sensor-assay potency score (higher = more potent)": -0.655},
      {"sequence": "TCAATCTTCAAGAAGTTTCGGT", "sensor-assay potency score (higher = more potent)": 0.639},
      {"sequence": "TTGGAGGTGTGGTAGCTGCTTC", "sensor-assay potency score (higher = more potent)": -0.709},
      {"sequence": "TTCCTCAGAGTAGCTGCTCTGC", "sensor-assay potency score (higher = more potent)": -1.09},
      {"sequence": "TAGTACTTGTAGATCTTGGGCA", "sensor-assay potency score (higher = more potent)": 0.389},
      {"sequence": "TTTCTTTCTCCAGAACCCCTGC", "sensor-assay potency score (higher = more potent)": -0.557},
      {"sequence": "AACAGTCCCAGTATCTTCCAGG", "sensor-assay potency score (higher = more potent)": -0.995},
      {"sequence": "TAGATGCAGTGTCTCAAGCAGA", "sensor-assay potency score (higher = more potent)": -0.804}
    ]},
    {"molecular_target": "STRADB", "experiment": "pooled miR-30 sensor sort-seq; sequence = guide strand", "settings": "shRNA", "values": [
      {"sequence": "TTCTGTAACAGCATCTGAGTTC", "sensor-assay potency score (higher = more potent)": -0.403},
      {"sequence": "TAATCGGTCACTATTTACTGTG", "sensor-assay potency score (higher = more potent)": -0.781},
      {"sequence": "TAGATTAGTAATTCTGATGTTT", "sensor-assay potency score (higher = more potent)": 0.0372},
      {"sequence": "TTACTGTGTGAGTTCCACTGGA", "sensor-assay potency score (higher = more potent)": 0.572}
    ]}
  ]
}
